Columns and labels:
Test in all cases: log2 ratio of Biotin-Ahx-Ub-VS probe labelling (fragment/DMSO); higher = less target engagement (more negative = stronger competition), active = hit call of the paper (q ≤ 0.05, log2 ratio ≤ -1)
Conditions in all cases: compound concentration: 200 uM; treatment time: 3 h
[1] = target: USP9X (UniProt Q93008)
Procedure, shortened: (§1)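 Labelled DUBs from HEK293T lysate were NeutrAvidin-enriched, digested with LysC and trypsin, and run by diaPASEF LC-MS/MS. Before that, each 495 µg sample in Tris/CHAPS/IGEPAL buffer with protease inhibitors was treated in triplicate with fragment at 200 µM or vehicle for 3 h, then with Biotin-Ahx-Ub-VS at 0.5 µM final for 1 h. Values are average log2 ratios of fragment over vehicle by unpaired t-test, based on global-median-normalised Spectronaut label-free quantities from proteins with ≥2 unique peptides.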

[2] = target: UniProt O00487
Sequence of UniProt O00487 (O00487 whole entry): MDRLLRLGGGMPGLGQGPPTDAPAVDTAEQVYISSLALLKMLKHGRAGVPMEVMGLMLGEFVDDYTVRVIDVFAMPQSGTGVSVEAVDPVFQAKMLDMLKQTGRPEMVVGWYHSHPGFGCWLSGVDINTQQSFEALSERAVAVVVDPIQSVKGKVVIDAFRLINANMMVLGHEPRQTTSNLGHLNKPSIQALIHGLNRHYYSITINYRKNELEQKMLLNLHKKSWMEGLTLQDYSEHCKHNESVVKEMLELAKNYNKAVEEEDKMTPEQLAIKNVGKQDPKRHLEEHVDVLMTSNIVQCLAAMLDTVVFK
Procedure, shortened: as §1

[3] = target: UniProt O00507
Procedure, shortened: as §1

[4] = target: UniProt P51784
Sequence of UniProt P51784 (P51784 whole entry): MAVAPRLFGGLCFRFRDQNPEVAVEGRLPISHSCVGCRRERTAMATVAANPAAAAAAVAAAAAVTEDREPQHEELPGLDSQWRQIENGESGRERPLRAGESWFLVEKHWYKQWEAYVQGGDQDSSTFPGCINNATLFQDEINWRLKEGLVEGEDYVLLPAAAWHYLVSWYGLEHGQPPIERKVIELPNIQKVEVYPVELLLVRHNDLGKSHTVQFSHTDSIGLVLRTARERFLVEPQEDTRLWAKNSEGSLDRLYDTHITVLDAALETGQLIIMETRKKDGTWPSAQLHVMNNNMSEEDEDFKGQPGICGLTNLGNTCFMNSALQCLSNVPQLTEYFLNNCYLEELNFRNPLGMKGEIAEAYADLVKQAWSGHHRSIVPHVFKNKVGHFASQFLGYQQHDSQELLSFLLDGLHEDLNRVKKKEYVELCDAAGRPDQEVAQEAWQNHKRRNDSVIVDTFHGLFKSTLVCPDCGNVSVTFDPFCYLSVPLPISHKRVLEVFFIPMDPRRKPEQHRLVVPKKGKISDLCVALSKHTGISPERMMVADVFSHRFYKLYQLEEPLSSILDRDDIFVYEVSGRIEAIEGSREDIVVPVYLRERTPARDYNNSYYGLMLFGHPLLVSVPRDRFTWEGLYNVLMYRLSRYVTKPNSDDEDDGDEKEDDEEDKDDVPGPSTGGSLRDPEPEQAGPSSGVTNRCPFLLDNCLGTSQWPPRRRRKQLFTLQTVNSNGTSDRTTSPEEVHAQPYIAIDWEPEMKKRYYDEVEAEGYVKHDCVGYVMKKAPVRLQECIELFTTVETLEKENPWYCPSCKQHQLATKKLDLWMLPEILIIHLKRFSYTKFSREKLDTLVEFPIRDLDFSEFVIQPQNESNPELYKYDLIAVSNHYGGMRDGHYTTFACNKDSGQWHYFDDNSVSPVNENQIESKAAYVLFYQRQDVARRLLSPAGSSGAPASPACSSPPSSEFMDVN
Procedure, shortened: as §1

[5] = target: T1, UniProt Q5T2D3
T1 sequence (whole entry): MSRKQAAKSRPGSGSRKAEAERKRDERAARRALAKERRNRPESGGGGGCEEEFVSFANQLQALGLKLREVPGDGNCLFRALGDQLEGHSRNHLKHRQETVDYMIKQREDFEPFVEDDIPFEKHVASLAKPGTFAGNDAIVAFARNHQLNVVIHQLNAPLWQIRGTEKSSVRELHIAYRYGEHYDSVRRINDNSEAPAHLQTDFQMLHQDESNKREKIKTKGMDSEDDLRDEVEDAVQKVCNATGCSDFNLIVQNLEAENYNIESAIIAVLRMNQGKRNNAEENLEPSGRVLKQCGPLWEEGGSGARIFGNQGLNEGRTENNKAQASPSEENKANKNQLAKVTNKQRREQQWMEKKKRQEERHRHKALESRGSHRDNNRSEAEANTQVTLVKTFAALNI
Procedure, shortened: as §1

[6] = target: T2, UniProt Q8TE49
T2 sequence (whole entry): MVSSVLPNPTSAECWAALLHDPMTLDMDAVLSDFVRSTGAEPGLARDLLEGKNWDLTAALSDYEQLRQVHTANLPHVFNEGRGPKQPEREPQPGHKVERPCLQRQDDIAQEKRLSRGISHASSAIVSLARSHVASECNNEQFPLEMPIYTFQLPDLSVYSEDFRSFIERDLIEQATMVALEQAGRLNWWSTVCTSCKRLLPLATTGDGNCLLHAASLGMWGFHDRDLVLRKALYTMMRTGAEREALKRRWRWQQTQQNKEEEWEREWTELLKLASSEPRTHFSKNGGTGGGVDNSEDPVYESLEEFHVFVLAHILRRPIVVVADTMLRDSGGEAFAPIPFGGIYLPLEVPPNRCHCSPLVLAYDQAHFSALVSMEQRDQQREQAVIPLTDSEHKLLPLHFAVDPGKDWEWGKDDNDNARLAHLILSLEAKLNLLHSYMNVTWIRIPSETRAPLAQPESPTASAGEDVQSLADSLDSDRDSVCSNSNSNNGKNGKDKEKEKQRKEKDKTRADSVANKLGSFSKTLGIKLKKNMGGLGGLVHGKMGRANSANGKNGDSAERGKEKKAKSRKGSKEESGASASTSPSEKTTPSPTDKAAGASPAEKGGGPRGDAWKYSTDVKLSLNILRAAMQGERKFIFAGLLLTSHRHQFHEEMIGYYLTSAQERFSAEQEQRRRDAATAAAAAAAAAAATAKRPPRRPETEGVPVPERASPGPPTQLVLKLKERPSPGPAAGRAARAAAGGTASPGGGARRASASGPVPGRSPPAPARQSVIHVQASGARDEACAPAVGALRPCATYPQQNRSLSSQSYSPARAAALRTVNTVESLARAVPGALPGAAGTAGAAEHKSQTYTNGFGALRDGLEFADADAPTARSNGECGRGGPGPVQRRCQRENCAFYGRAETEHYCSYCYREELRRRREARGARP
Procedure, shortened: as §1

[7] = target: T3, UniProt Q9P2H5
T3 sequence (whole entry): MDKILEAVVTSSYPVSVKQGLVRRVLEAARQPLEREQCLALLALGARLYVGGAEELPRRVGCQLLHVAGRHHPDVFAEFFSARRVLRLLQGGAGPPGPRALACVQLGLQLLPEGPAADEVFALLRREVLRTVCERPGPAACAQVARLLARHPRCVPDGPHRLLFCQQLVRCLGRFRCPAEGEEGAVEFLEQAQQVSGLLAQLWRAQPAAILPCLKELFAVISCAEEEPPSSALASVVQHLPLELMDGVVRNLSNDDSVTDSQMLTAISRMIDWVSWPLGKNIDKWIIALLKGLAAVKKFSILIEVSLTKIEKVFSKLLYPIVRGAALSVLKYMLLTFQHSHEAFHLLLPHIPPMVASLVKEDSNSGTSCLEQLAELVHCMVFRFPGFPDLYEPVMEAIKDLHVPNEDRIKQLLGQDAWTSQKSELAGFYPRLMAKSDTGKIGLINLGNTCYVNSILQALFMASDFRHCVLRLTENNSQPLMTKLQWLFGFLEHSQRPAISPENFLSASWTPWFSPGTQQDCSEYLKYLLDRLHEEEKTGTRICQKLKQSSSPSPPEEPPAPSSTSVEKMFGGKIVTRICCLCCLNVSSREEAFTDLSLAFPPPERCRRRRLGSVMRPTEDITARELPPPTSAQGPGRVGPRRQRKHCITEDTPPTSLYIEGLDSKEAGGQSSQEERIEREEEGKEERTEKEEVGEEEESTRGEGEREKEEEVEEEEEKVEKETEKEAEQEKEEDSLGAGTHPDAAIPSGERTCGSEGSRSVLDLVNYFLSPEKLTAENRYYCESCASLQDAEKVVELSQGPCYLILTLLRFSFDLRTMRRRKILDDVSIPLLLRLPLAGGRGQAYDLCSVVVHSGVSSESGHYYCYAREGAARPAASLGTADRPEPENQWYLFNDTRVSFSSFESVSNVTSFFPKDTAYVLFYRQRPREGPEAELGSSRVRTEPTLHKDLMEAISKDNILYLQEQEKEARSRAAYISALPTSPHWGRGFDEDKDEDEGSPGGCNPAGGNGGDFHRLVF
Procedure, shortened: as §1

[8] = target: T4, UniProt Q9UGI0
T4 sequence (whole entry): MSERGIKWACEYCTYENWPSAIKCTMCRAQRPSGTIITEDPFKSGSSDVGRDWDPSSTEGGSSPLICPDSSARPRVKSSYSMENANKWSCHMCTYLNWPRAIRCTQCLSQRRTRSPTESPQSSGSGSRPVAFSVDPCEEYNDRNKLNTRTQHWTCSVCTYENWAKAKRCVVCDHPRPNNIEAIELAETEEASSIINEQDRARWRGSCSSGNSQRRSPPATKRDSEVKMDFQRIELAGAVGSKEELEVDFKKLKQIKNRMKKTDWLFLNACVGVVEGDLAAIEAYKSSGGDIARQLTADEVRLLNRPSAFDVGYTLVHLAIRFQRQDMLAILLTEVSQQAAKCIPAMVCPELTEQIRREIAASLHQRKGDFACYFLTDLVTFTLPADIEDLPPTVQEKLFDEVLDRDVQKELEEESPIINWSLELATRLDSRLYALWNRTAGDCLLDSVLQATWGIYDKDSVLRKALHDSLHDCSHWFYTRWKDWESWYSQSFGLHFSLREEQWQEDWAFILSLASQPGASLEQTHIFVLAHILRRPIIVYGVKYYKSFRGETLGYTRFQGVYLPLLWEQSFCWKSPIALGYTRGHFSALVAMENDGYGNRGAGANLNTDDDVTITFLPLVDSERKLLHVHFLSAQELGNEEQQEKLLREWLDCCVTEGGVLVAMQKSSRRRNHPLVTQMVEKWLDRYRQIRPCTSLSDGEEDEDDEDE
Procedure, shortened: as §1

[9] = target: T5, YOD1 (UniProt Q5VVQ6)
T5 sequence (whole entry): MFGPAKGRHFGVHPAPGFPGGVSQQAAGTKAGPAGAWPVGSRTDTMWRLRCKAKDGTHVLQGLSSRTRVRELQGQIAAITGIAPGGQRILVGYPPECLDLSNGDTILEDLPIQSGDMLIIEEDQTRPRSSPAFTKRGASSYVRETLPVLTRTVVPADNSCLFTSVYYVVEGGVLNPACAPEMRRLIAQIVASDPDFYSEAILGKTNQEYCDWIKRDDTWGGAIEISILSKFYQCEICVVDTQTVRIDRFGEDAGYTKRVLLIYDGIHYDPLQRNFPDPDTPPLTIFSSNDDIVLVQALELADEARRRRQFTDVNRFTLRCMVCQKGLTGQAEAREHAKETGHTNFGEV
Procedure, shortened: as §1

Measured: log2 ratio of Biotin-Ahx-Ub-VS probe labelling

Sequence of USP9X (Q93008 whole entry, the tested form may be a part): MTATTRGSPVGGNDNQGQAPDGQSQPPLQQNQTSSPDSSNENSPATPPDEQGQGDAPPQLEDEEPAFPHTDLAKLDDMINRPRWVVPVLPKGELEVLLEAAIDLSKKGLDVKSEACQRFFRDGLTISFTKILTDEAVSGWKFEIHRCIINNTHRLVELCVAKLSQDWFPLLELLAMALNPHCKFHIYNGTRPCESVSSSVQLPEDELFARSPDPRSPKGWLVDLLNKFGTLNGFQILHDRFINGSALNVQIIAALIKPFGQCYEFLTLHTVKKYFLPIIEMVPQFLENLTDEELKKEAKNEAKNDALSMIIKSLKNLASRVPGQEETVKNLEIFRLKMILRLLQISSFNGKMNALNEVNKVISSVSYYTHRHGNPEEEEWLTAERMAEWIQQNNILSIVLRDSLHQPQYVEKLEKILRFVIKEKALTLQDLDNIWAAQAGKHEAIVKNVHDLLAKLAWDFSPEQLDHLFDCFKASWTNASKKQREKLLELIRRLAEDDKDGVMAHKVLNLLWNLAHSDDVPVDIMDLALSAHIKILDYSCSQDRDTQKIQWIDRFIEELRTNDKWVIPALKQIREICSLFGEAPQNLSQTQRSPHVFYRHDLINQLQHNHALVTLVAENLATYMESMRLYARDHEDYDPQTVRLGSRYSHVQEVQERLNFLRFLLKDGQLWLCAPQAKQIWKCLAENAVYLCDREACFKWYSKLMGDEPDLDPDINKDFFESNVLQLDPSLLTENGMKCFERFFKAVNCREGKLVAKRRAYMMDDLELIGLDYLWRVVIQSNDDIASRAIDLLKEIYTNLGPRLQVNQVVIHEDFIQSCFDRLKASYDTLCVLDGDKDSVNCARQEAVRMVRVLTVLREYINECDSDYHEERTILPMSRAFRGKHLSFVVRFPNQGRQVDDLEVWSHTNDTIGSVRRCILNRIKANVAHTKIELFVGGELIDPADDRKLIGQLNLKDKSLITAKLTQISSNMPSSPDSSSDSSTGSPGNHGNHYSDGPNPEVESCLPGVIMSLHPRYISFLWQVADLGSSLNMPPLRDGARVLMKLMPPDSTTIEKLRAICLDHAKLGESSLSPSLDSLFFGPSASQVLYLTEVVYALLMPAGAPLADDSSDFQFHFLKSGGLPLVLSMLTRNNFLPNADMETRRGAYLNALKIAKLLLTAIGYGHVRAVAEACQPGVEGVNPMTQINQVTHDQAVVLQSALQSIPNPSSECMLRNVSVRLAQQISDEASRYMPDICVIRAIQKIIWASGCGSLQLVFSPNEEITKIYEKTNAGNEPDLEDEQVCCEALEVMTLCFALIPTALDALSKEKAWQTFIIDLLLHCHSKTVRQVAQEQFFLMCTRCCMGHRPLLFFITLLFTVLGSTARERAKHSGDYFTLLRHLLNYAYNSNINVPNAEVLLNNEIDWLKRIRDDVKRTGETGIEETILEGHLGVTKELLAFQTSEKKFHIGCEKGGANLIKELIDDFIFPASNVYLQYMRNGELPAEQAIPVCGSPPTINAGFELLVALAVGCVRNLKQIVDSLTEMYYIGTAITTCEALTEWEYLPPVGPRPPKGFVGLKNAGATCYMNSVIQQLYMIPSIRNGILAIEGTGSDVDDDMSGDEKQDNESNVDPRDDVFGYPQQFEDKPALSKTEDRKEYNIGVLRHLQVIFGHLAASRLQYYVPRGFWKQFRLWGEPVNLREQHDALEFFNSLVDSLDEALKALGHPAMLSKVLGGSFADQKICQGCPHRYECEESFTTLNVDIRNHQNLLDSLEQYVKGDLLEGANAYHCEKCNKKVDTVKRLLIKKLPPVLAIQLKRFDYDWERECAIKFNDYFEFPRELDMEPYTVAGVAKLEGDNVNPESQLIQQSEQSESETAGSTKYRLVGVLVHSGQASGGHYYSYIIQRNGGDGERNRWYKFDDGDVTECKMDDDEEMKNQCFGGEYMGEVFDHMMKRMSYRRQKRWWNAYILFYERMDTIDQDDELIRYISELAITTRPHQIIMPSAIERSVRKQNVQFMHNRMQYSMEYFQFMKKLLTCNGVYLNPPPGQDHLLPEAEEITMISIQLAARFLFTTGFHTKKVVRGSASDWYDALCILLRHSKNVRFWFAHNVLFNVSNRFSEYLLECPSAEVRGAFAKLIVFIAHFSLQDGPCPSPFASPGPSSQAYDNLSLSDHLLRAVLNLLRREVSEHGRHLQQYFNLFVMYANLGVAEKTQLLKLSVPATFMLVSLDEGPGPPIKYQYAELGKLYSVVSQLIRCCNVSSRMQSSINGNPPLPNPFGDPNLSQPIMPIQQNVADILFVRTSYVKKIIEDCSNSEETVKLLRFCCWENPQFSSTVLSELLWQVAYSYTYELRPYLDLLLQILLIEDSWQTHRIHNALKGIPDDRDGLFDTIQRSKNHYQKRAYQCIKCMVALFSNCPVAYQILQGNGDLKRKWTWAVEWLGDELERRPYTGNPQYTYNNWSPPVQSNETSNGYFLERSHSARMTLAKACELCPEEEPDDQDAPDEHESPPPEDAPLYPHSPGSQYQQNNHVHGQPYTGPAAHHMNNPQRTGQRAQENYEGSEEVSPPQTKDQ

CS(=O)(=O)c1ccc(CNC(=O)CCl)cc1
inactive: [1] -0.103 | [2] -0.101 | [3] -0.143 | [4] -0.0799 | [5] -0.383 | [6] -0.563 | [7] 0.0147 | [8] -0.189 | [9] -0.172
